This excerpt belongs to a sample that is enriched for hits.
Shiga inhibitor – A qHTS for Small Molecule Inhibitors of Shiga Toxin; Vero cells, Shiga toxin protein synthesis inhibition reporter; inhibition, % at 38.7 µM; hit rate 9.2% among 290,000; in the data active = inhibition mostly above about 28%, no sharp cut-off; inactive = mostly below about 43%; note: 0% is about no effect
NS1 inh – qHTS Assay for Inhibitors of Influenza NS1 Protein Function; hit rate 0.4% among 270,000; Potency, µM (highest dose often 46.1 µM), for the others: at the top dose activity, positive = more growth; AID 2326, 2010; calls by dose curve; note: potency is the fitted concentration of half-maximal effect; actives are rising curves; nearly all actives have a fitted effect of over 50% in size
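Compounds were scored for reversing the slow growth caused by influenza A NS1 in S. cerevisiae, measured by optical density at 600 nm. Assay medium contained 2% galactose at pH 6.0; NS1-free yeast of the same strain were the positive control.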
SARS PLP yeast – qHTS of Yeast-based Assay for SARS-CoV PLP | hit rate 0.19% among 330,000 | Potency, µM (doses to about 32.9 µM), for the others: top-dose activity, positive = growth rescue, hits mostly activators | S. cerevisiae expressing SARS-CoV PLpro, growth rescue | AID 485353, 2010; calls by dose curve; note: potency is the fitted concentration of half-maximal effect; 0% is about no effect; nearly all actives have a fitted effect of over 55% in size
LmPK inh – qHTS Assay for Inhibitors of Leishmania Mexicana Pyruvate Kinase (LmPK); purified LmPK, Kinase-Glo ATP luminescence, 1 h; Potency, µM (titrated, usually from 57.5 µM), inactives show at the top dose activity change, negative = inhibition, actives largely listed as inhibitors; hit rate 0.37% among 290,000; note: potency is the fitted concentration of half-maximal effect; % is set by controls: 0 for no effect and ±100 for the full control effect
Target sequence (Q27686 whole entry, looked up): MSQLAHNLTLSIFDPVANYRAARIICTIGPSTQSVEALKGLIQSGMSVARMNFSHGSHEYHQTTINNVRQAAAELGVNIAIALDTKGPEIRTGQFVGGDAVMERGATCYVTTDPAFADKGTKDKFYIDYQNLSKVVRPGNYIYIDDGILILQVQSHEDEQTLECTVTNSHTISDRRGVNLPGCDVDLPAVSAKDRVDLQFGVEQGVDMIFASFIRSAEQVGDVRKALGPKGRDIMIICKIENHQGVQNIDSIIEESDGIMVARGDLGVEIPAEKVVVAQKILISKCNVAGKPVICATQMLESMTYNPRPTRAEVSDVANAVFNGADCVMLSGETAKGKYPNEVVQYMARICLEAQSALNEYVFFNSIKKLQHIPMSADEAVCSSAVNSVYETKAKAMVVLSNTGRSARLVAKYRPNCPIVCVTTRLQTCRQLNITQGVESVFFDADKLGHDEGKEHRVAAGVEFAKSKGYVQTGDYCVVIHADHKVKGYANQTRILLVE
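Purified LmPK (0.1 nM) converted ADP (0.1 mM) to ATP with PEP (0.5 mM) in imidazole buffer pH 7.2 with KCl and MgCl2, 1 h at room temperature. ATP was read by Kinase-Glo luminescence; data normalized to uninhibited and no-enzyme controls.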
TbPYK inhibitor – qHTS of Trypanosoma Brucei Inhibitors; pyruvate kinase (Trypanosoma brucei), Q57TT1; TbPYK enzyme, Kinase-Glo Plus ATP luminescence, 45 min; Potency, µM (doses to about 76.8 µM), for inactives: at the highest dose activity, negative = inhibition, actives largely listed as inhibitors; hit rate 0.12% among 410,000; note: potency is the fitted concentration of half-maximal effect; % is set by controls: 0 for no effect and ±100 for the full control effect; nearly all actives have a fitted effect of over 50% in size
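T. brucei PYK with substrate was exposed to pin-transferred compounds across a concentration series, then started with 130 uM ADP (final). After 45 min at room temperature, Kinase-Glo Plus luminescence was read, normalized and curve-fitted.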
CHX counter – Cycloheximide Counterscreen for Small Molecule Inhibitors of Shiga Toxin; cell reporter, cycloheximide protein synthesis inhibition counterscreen; max response, %; hit rate 12% among 300,000; AID 2314, 2010; in the data active = max response mostly above about 13%, no sharp cut-off; inactive = mostly below about 14%; note: read at 38.3 µM for the half of the compounds with a filed dose; 0% is about no effect
Numbers without * were called inactive; ? = inconclusive; . = no result shown; + = active, no number; [ ] = another dose, or the depositor's remark. Unless noted, calls come from the whole dose curve; as a rule, active = well fitted curve in the direction sought with a large enough effect; inconclusive = small, poorly fitted or top-dose-only effect, or another doubt; inactive = no such curve, though single readings can be large; an effect the other way counts as inactive or inconclusive.

SMILES | Shiga inhibitor | NS1 inh | SARS PLP yeast | LmPK inh | TbPYK inhibitor | CHX counter
CC(C)Oc1ccc(C(=O)Nc2ccc(N3CCCC3)cc2)cc1 | 27* | ? | -8% | 1% | -13% | 20*
Cc1ccc(-c2nc(NCc3ccco3)n(C(=O)c3ccco3)n2)cc1 | 122* | . | 0% | -2% | 0% | 42*
C[n+]1ccccc1/C=N\O | . | . | . | . | -2%[33.2 µM] | .
COc1cccc(NC(=O)COC(=O)c2ccco2)c1 | 41* | -6% | -2% | 2% | 1% | 12*
CCCC(=O)Nc1ccc2oc(-c3ccncc3)nc2c1 | 68* | -32% | 6% | 0% | 0% | 20*
COc1cccc(NC(=O)NCCC2=CCCCC2)c1 | 74* | . | 0% | 1% | 4% | 19*
CN(Cc1ccccc1)C(=O)c1ccc2c(c1)N(Cc1ccccc1Cl)C(=O)c1ccccc1S2 | . | . | . | . | -2% | .
CCCOc1cccc(C2c3c(oc4ccc(F)cc4c3=O)C(=O)N2CCCN2CCOCC2)c1 (stereo unspecified) | . | . | . | . | 1% | .
CC1Cc2ccccc2N1C(=O)CCS(=O)(=O)c1cccs1 (stereo unspecified) | 60* | -49% | 0% | -2% | 1% | 33*
O=C(/C=C/c1ccccc1)Nc1cccc(C(=O)NC2CC2)c1 | . | . | . | . | -7% | .
Clc1nc2c(ccc3ccccc32)[nH]1 | 71* | -48% | -2% | 1% | 0% | 41*
Cc1ccc(-c2csc3nc(C)n(N)c(=O)c23)o1 | 47* | -1% | 9% | -3% | -6% | 46*
COc1ccc(CCC(=O)N2CCc3ccccc32)cc1 | 133* | -56% | 8% | 6% | 6% | 41*
COc1cc(/C=N/NC(=S)NC2CC3CCC2C3)ccc1O (stereo unspecified) | 36 | 14% | 2% | 3% | 2% | 34*
O=C1c2ccccc2C(=O)N1Cc1nc(-c2cccnc2)no1 | . | 0% | . | . | . | .
COc1ccc(/C=C/c2nc(C#N)c(NC3CCCCC3)o2)cc1OC | . | . | . | . | -6% | .
Cc1c(NC(=O)c2cc(-n3cnnc3)ccc2Cl)cccc1-c1nc2ccccc2o1 | 26 | -2%[9.22 µM] | 21% | 1% | -9% | 18*
O=C(Oc1ccc(-c2ccccc2)cc1)c1ccco1 | . | . | . | . | 7% | .
Clc1ccc2[nH]c3c(NCCN4CCOCC4)ncnc3c2c1 | 24 | -1% | -1% | 5% | 1% | 7
CCOc1ccc(CCNC(=O)C2=C(C)C(=O)OC23CCCCC3)cc1 | . | . | . | . | -5% | .
CS(=O)(=O)N1CCC(Oc2ccccc2C(=O)N2CCC[C@H]2CO)CC1 | 40 | 5% | -7% | -3% | 0% | 17*
COc1ccc2oc(=O)c(C(=O)Nc3cccc(C)c3)cc2c1 | 49* | 3% | 1% | 4% | 8% | 43*
Oc1[nH]c2ccccc2c1N=Nc1cccc(Cl)c1 | 34* | 0% | -1% | 5% | -2% | 28*
CC(C)N(Cc1ccccc1)S(=O)(=O)c1ccc(N2CCCCS2(=O)=O)cc1 | . | . | . | . | -10% | .
COc1ccc(NC(=O)c2ccc3nccnc3c2)cc1 | 88* | -4% | -18% | -3% | -2% | 37*
SMILES | Shiga inhibitor | NS1 inh | SARS PLP yeast | LmPK inh | TbPYK inhibitor | CHX counter
Cc1c(C(=O)NCc2cccnc2)sc2nc(-c3ccccc3)cn12 | 31* | -8% | -5% | -14% | -11% | 24*
O=C(NNC(=O)c1ccccc1O)c1ccc(Cl)c(S(=O)(=O)N2CCCCC2)c1 | . | . | -3% | . | -1% | .
C=CCOC(=O)c1sc(NC(=O)c2ccc(OC)cc2)nc1C | 37 | 1% | 0% | -13% | -2% | 16*
O=C(COc1ccccc1)NNC(=S)NC(=O)c1ccc(Cl)cc1Cl | -7 | -43% | -50% | 0% | -21% | -2
CCn1ccnc1CN(C)Cc1nc(-c2ccc(C(=O)OC)cc2)no1 | 16 | 2% | 3% | 3% | -4% | 11
CCc1ccc(C(=O)CSc2ncn[nH]2)cc1 | 76* | -12% | -5% | -1% | ? | 30*

Screening results as filed in PubChem.
